Results on 5 molecules are retold here after PubChem BioAssay.

Molecules are shown by their SMILES. Records with an inconclusive call do not appear. Active and inactive are the calls of the source.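 How the source made its calls, unless noted: active means RAM network inhibition above 8.4% in each of two replicates, 3 SD over the compound average; inconclusive means above 8.4% inhibition in only one replicate; inactive means 8.4% inhibition or less in each replicate.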

Assay [1] is described as follows: reducers of endogenous Her2 protein level, primary screen, SKBR3 breast tumor cells, AlphaScreen, ATP viability (AID 461;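 active means Her2 level under about 52% in both replicate screens, with viability over 70% of control, limit read from the data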;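 on Her2 level: lower value means less Her2 protein in the cells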;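 on viability: percent of carrier control wells set as 100% viability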). The conditions noted are these: 18-24 h, measured here: SKBR3 viability, ATP luminescence, at 10 µM.
Assay [2] concerns the target Receptor tyrosine-protein kinase erbB-2 (Homo sapiens) (UniProt P04626). The assay is described as above. The conditions noted are these: 18-24 h, at 10 µM, stronger effect = lower value.
Assay [3] in a line: SK-BR-3 cell growth inhibitors, pilot screen, 24 h, human (AID 572;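 active means viability at or below 10% of carrier control in both of two separate runs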;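 further: compound exposure lasted between 18 and 24 h rather than exactly 24 h; 100% = carrier-treated control wells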). The following applies: SK-BR-3 viability, CellTiter-Glo luminescence, at 10 µM, stronger effect = lower value.
Assay [4] can be described thus: HUVEC growth inhibition – cell-based, human, primary screen (AID 575;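 active means viability at or below 30% in both replicate assays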;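 further: 100% = median of untreated cell wells with 0.1% DMSO on each plate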). The following applies: HUVEC proliferation, CellTiter-Glo luminescence, 72 h; at 10 µM; stronger effect = lower value.
The nature of assay [5]: growth inhibitors of H69AR lung tumor, primary screen, human, duplicate replicates (AID 580;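 active means viability at or under a set limit in both replicates, limit being median viability minus 3 SD, cut at about 48% in these data, passing the limit was not always enough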;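 further: 100% = mean luminescence of untreated wells and 0% = no signal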). The conditions noted are these: H69AR lung tumor cells viability, ATP luminescence, 72 h; at 10 µM; stronger effect = lower value.
A short description of assay [6]: reversal of MRP1-mediated doxorubicin resistance, pilot screen, H69AR cells, doxorubicin co-treatment (AID 601;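 active means viability loss from added drug above about 55%, and viability with drug at most 40%, in both replicates, limit read from the data, passing the limit was not always enough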). The conditions noted are these: CellTiter-Glo, 72 h, at 10 µM; for differential viability (reversal): stronger effect = higher value.
The nature of assay [7]: 384-well plate pilot, post-Golgi transport modulator project, inhibition of yeast transport mutant growth (AID 636; in the data active means inhibition above about 31%). The following applies: absorbance 615 nm, about 18 h, stronger effect = higher value.
Assay [8] is described as follows: growth suppression of yeast trafficking mutant, preliminary HTS, modulators of trafficking downstream of Golgi apparatus project, 1536-format plate, OD 615 nm (AID 637; in the data active means inhibition above about 30%). The following applies: yeast transport mutant growth, absorbance 615 nm, 18 h; stronger effect = higher value.
Assay [9] in a line: OD615 S. cerevisiae growth inhibition, permissive medium, pilot counter-assay, permissive growth control for S. cerevisiae lifespan shortening project (AID 705;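 active means growth inhibition above 25% in both replicates, a cutoff set 3 SD above the mean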). The following applies: OD615, 24 h, at 10 µM, stronger effect = higher value.
Assay [10] in a line: Restrictive medium S. cerevisiae growth inhibition, OD615, pilot screen of yeast lifespan reduction project, restrictive growth control (AID 706;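 active means growth inhibition above a set limit, 3 SD over mean compound inhibition, in both replicates, cut at about 43% in these data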;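 further: modified DeaD lifespan yeast strain shifted to restrictive glucose medium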). The conditions noted are these: OD615, 48 h, at 10 µM, stronger effect = higher value.
Assay [11] is described as follows: viability gain of MRP-1-high H69AR cells under doxorubicin, pilot screen, MRP-1 activator project, CellTiter-Glo, duplicate (AID 807;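 active means viability increase at or above a cutoff of the median across tested compounds plus 3 SD, cut at about 8.5% in these data, passing the limit was not always enough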;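 further: compound pretreatment 18-22 h then 72 h combined with doxorubicin; 0% = doxorubicin alone and 100% = vehicle without doxorubicin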). The following applies: H69AR viability with doxorubicin, CellTiter-Glo luminescence; at 10 µM; stronger effect = higher value.
A short description of assay [12]: growth suppression of beta-catenin knockout HCT116, pilot screen, human colon tumor cells (AID 823;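 active means cell viability at or below a set limit in both duplicate runs, the limit being the all-compound median minus 4 SD, cut at about 23% in these data, passing the limit was not always enough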;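 further: 0% = wells killed by 20 µM Hyamine and 100% = untreated DMSO cell wells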). The following applies: CellTiter-Glo, 60 h, at 10 µM, stronger effect = lower value.
Assay [13] can be described thus: growth suppression of PTEN-deleted HCT116, pilot screen, cell-based, HCT116 clonal line, CellTiter-Glo (AID 824;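 active means viability at or below 27.92% in each of two runs, the all-compound median minus 4 SD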;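 further: 0% = 20 µM Hyamine control and 100% = vehicle cell control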). The following applies: 60 h, at 10 µM, stronger effect = lower value.
Assay [14] can be described thus: inhibitors of the yeast RAM network, pilot screen, dse1pr::URA3 reporter, 5-FOA selection (AID 869;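 active means inhibition over a set limit, the all-compound mean plus 3 SD, in both replicate runs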;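 further: 0% = DMSO wells with no growth and 100% = 10 µM 1-NA-PP1 with full growth; RAM network block rescues cells from 5-FOA so hits raise OD615 growth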). The following applies: S. cerevisiae dse1pr::URA3 5-FOA growth, OD615, 2 d; at 10 µM; stronger effect = higher value; strain carries analog-sensitive mutant Cbk1 kinase.
Assay [15] can be described thus: RAM signaling pathway blockade in yeast – S. cerevisiae, Pdr1DBD-CYC8 efflux-inhibited sensitized strain, primary screen (AID 1298).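 Further: 0% = DMSO untreated cells without growth and 100% = 10 µM 1-NA-PP1 full growth; higher means more yeast growth rescued from 5-FOA killing.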 The following applies: S. cerevisiae cbk1-as DSE1-URA3 strain, 5-FOA growth OD615, 2 d; at 50 µM; stronger effect = higher value.
[16] abbreviates: H69AR cells + 2 uM doxorubicin, measured here: viability with 2 uM doxorubicin, stronger effect = lower value.
[17] abbreviates: H69AR cells, compound alone cytotoxicity.

Receptor tyrosine-protein kinase erbB-2 (Homo sapiens), sequence (P04626 whole entry, looked up): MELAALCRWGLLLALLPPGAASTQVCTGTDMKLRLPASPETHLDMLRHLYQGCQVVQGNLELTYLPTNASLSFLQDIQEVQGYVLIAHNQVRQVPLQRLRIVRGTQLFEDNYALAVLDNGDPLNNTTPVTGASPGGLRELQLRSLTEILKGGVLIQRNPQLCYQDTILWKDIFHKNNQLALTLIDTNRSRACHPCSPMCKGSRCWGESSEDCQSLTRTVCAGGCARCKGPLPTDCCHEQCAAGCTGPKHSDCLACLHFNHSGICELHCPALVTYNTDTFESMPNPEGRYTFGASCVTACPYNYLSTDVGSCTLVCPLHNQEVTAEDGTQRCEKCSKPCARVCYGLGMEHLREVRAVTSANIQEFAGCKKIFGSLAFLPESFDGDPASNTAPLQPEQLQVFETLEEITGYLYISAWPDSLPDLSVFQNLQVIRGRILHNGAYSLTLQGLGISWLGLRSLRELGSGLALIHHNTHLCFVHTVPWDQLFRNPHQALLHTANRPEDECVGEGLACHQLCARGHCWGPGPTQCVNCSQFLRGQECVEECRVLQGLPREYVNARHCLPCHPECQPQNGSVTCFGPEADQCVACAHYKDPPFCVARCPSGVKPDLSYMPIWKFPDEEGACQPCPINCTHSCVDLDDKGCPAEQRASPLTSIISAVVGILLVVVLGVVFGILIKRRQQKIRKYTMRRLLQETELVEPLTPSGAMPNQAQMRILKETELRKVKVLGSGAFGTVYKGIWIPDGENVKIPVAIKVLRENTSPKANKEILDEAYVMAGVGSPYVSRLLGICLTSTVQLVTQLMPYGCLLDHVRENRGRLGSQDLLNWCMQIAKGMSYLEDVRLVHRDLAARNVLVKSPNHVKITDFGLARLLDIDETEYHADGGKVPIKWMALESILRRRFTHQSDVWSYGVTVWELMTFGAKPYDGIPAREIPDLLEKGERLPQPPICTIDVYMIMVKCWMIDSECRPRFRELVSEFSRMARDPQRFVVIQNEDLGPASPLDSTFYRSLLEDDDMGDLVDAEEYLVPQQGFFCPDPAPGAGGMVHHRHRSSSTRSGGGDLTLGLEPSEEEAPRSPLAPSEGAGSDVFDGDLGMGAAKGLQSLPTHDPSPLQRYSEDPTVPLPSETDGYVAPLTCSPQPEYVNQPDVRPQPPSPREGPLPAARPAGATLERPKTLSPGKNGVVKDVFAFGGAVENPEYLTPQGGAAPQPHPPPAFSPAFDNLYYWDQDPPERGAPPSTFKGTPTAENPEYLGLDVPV

On to `CC(=O)NC(CCS(C)(=O)=O)C(=O)Nc1cccc(C)c1C` (stereo not given), for which the viability in [1] was 89.5%; in assay [3], 89.5% (inactive); in [4], 86.8% (inactive); in assay [5], 75.9% (inactive); in assay [6] (setting [16]) it was 91.3%; in assay [6] (setting [17]), 75.9%. In addition, the figures for the viability in [12] and in assay [13] were 105% (inactive) and 100% (inactive), respectively. In addition, the Her2 level in assay [2] was 93.5% (inactive). Also, in assay [6] (H69AR cells + 2 uM doxorubicin), the differential viability (reversal) is -15.4% (inactive). The inhibition in [7] was -5.2% (inactive); in [8] it was 4.33% (inactive); in assay [14], 0.395% (inactive). Also, the figures for the growth inhibition in assay [9] and in [10] were -7.1% (inactive) and -8.2% (inactive), respectively. For the same molecule, in assay [11], the viability increase was 0.19% (inactive). In addition, the RAM network inhibition in [15] was 3.33% (inactive).
As to `O=C(NCCCN1CCOCC1)c1cc(-c2ccc(O)cc2)on1`, the viability in [1] was 100%; in [3], 100% (inactive); in assay [4], 83.7% (inactive); in [5], 94.8% (inactive); in [6] (setting [16]) it was 89%; in assay [6] (setting [17]), 94.8%. In addition, the figures for the viability in [12] and in [13] were 92.3% (inactive) and 93.7% (inactive), respectively. Also, in assay [2], the Her2 level was 87.5% (inactive). In addition, in assay [6] (H69AR cells + 2 uM doxorubicin), the differential viability (reversal) is 5.84% (inactive). Further, the values for the inhibition in assay [7], in [8] and in assay [14] were -6.4% (inactive), -4% (inactive) and -0.505% (inactive), respectively. The growth inhibition was -9.88% (inactive) in [9] and -16.8% (inactive) in [10]. Besides, the viability increase in [11] is -6.65% (inactive). The RAM network inhibition in assay [15] is 0.12% (inactive).
As for `COc1ccc(S(=O)(=O)N(CC(=O)N2CCN(c3ccccc3OC)CC2)c2ccccc2)cc1`, the viability is 74% in assay [1]; 74% (inactive) in assay [3]; 51.8% (inactive) in [4]; 86.8% (inactive) in assay [5]; 95.4% in [6] (setting [16]); 86.8% in assay [6] (setting [17]). The viability is 67.2% (inactive) in assay [12] and 72.3% (inactive) in [13]. Further, the Her2 level in [2] was 108% (inactive). Further, the differential viability (reversal) in assay [6] (H69AR cells + 2 uM doxorubicin) was -8.61% (inactive). The inhibition in assay [7] is -6.35% (inactive); in assay [8] it was -2.3% (inactive); in assay [14], 0.87% (inactive). Also, the growth inhibition in assay [9] and in assay [10] was -11.3% (inactive) in each case. Besides, the viability increase in assay [11] was 5.84% (inactive). For the same molecule, the RAM network inhibition in assay [15] is 2.02% (inactive).
In the case of `COc1cccc(-c2cc(C(F)(F)F)nc(NCc3ccco3)n2)c1`, the viability in assay [1] is 108%; in [3] it was 108% (inactive); in [4], 61.6% (inactive); in assay [5] it was 95.8% (inactive); in [6] (setting [16]) it was 87.7%; in assay [6] (setting [17]) it was 95.8%. Also, the viability in assay [12] was 70.9% (inactive); in assay [13] it was 67.6% (inactive). In addition, the Her2 level in [2] is 94.5% (inactive). The differential viability (reversal) in [6] (H69AR cells + 2 uM doxorubicin) was 8.14% (inactive). Moreover, the inhibition is -5.27% (inactive) in assay [7], -1.48% (inactive) in [8] and 2.38% (inactive) in assay [14]. The growth inhibition is 0.4% (inactive) in [9] and 18% (inactive) in assay [10]. The viability increase in [11] was -3.81% (inactive). Moreover, the RAM network inhibition in assay [15] is 8.17% (inactive).
For the molecule `CCOc1ccc(C2CC(c3ccccc3C)n3nc(N)nc3N2)cc1` (stereo not given), the viability in [1] was 87.5%; in assay [3] it was 87.5% (inactive); in assay [4], 87.9% (inactive); in [5] it was 87.9% (inactive); in [6] (setting [16]) it was 102%; in [6] (setting [17]) it was 87.9%. The viability in [12] is 93.8% (inactive); in [13] it was 83.3% (inactive). Further, the Her2 level in assay [2] was 93.5% (inactive). Further, the differential viability (reversal) in [6] (H69AR cells + 2 uM doxorubicin) is -14.3% (inactive). The inhibition is -2.82% (inactive) in [7], -3% (inactive) in assay [8] and 1.23% (inactive) in assay [14]. The growth inhibition in assay [9] is -4.05% (inactive); in assay [10] it was 0.985% (inactive). Besides, the viability increase in [11] is -1.27% (inactive). Moreover, in assay [15], the RAM network inhibition is 5.2% (inactive).
